Test results from PubChem BioAssay AID1865 (National Center for Advancing Translational Sciences (NCATS), 2009).
Hit rate of the full screen: of about 280,000 compounds, about 540 (0.19%) were called active. About 2% were inconclusive and are not listed. Calls follow the shape of the dose curve; as a rule, active = well fitted activation curve with a large enough effect; inconclusive = small, poorly fitted or top-dose-only effect; inactive = flat fitted curve, though single readings scatter. The list comes from a sample in which actives are over-represented; it also holds similar structures and randomly drawn compounds.

Experiment: Quantitative High-Throughput Screen for Regulators of Epigenetic Control; also: nearly all actives have a fitted effect of over 60% in size
Conditions: murine LDR cells, GFP reporter derepression, 30 h; series mostly up to 53.9 µM
Source text: NIH Molecular Libraries Screening Centers Network [MLPCN] NIH Chemical Genomics Center [NCGC] MLSCN Grant: 1 X01 MH079860-01 Assay Provider: Elisabeth D. Martinez, University of Texas SW Medical Center NCGC Assay Overview: The Locus Derepression (LDR) assay detects the derepression or induction of a GFP reporter that is stably integrated in a genomic region of murine cells that is presumably silenced. Transcription of the GFP reporter is controlled by a CMV promoter, which normally is constitutively active. However, this cell line, termed LDR, was selected for lack of constitutive production of GFP. GFP production can be induced by incubating the cells with histone deacetylase or DNA methyltransferase inhibitors (Martinez et al., 2006). Compounds that derepress or induce this reporter locus are identified by enumerating GFP positive cells using a laser-scanning microplate cytometer (Auld et al., 2006). This assay was screened against the MLSMR earlier (AID 597; (Johnson et al., 2008) and has been rescreened here against the expanded collection.
NCGC Assay Protocol Summary: Three hundred LDR cells in 5 uL per well were dispensed into black, clear-bottom 1536-well plates. Twenty-three nL compound was transferred to the assay plate and cells were incubated 30 hours at 37 C. Medium was removed, cells were washed two times with PBS, and GFP-positive cells were enumerated as fluorescent objects between the sizes of 20 to 120 um width and depth using an Acumen Explorer. References Auld, DS, Johnson, RL, Zhang, YQ, Veith, H, Jadhav, A, Yasgar, A, Simeonov, A, Zheng, W, Martinez, ED, Westwick, JK, Austin, CP, Inglese, J (2006). Fluorescent protein-based cellular assays analyzed by laser-scanning microplate cytometry in 1536-well plate format. Methods Enzymol 414: 566-89. Johnson, RL, Huang, W, Jadhav, A, Austin, CP, Inglese, J, Martinez, ED (2008). A quantitative high-throughput screen identifies potential epigenetic modulators of gene expression. Anal Biochem 375: 237-48. Martinez, ED, Dull, AB, Beutler, JA, Hager, GL (2006). High-content fluorescence-based screening for epigenetic modulators. Methods Enzymol 414: 21-36.
Potency is read from the fitted curve at half-maximal effect.

Potency, active:
O=C(N/N=C/C=C/c1ccco1)c1cccs1 17.8 µM, Nc1ccc2c3c(cccc13)C(=O)NC2=O 17.8 µM, COc1cc(N2CCCC2)c(OC)cc1/C=C(/C#N)c1cccc(Br)c1 3.55 µM, COc1ccc(C(C[N+](=O)[O-])n2nc(C)cc2C)cc1 (stereo not given) 12.6 µM, Cc1ccc2nc(/C(C#N)=C/c3ccc(-c4ccc(C(=O)OC(C)C)cc4)o3)[nH]c2c1 1.41 µM, CCn1c(/C=C/c2ccc([N+](=O)[O-])o2)nc2ccccc2c1=O 3.55 µM

Potency, inactive:
COc1ccc(CCNc2ncnc3c2cnn3-c2ccc(C)cc2)cc1, CCCCCn1c(=O)[nH]c2cc(C(=O)Nc3ccc(F)cc3)ccc2c1=O, COc1ccc(S(=O)(=O)c2c(Nc3cccc(Cl)c3)sc(C(=O)c3ccccc3)c2N)cc1, CCN1CCN(CCCNC(=O)c2cnn(-c3ccc(C)cc3C)c2C2CCN(C(=O)OC(C)(C)C)CC2)CC1, COc1ccc(Nc2ncc3c(n2)CCN(C(=O)OC(C)(C)C)C3)cc1, Cc1cccc(NC(=O)Cn2cc(S(=O)(=O)Cc3ccccc3Cl)c3ccccc32)c1, Cc1cc(Cl)ccc1NC(=O)Cc1ccc(NC(=O)N2CCCCc3ccccc32)cc1, CN(C)CCCn1c(-c2ccc(Cl)cc2)csc1=Nc1ccccc1, O=C1CCCc2cc(S(=O)(=O)N3CCCC(C(=O)NCc4ccccc4)C3)ccc2N1 (stereo not given), Cc1ccccc1C(=O)Nc1nnc(S(=O)(=O)N(C)c2ccc(Cl)cc2)s1, COC(=O)c1ccc(C2C(C(=O)Nc3ccccc3)=C(C)Nc3nc4ccccc4n32)cc1 (stereo not given), CCOC(=O)c1c(C)nc2c(c1C)c(=O)oc1ccccc12, COc1ccc(C(=O)CSc2nc(C)cc(C)n2)cc1[N+](=O)[O-], COc1cccc(CNCc2c(C(=O)O)n(Cc3ccc(C)cc3)c3cc(C)ccc23)c1OC, CCCn1c2ccccc2c2cnn(CC(=O)NCCCOC(C)C)c(=O)c21, Cc1ccc(Cl)cc1N(C)C(=O)C1CCCN(c2ncnc3onc(-c4ccc(F)cc4)c23)C1 (stereo not given), O=C(CSc1oc(-c2ccco2)nc1S(=O)(=O)c1ccc(Cl)cc1)c1ccccc1, COC(=O)c1scc(-c2ccc(C)cc2)c1S(=O)(=O)Nc1cc(Cl)c(OC)cc1OC, Fc1ccc(-n2ncc3c(Nc4ccc(Oc5ccccc5)cc4)ncnc32)cc1, COc1cccc(-c2nnc(SCC(=O)N3CCC(C)CC3)o2)c1, CCOc1ccccc1C(=O)Nc1ccc2c(c1)N(C)C(=O)c1ccccc1S2, COc1cccc(NC(=O)N(Cc2cn(C)c3ccccc23)C2CCCCCC2)c1, CCOC(=O)c1ccc(NC(=O)CSc2nc3c([nH]c4ccccc43)c(=O)n2C)cc1, CNC(=O)c1ccc(-c2nc(CN3CCc4ccccc43)c(C)o2)cc1, CCOC(=O)C(=CNc1cccc(C)n1)C(=O)OCC, Cc1c(CNC(C)c2ccccc2)c(C(=O)O)c(C)n1Cc1c(F)cccc1Cl (stereo not given), COc1cccc(N=C2SC(C(=O)Nc3cccc(Cl)c3)CC(=O)N2C)c1 (stereo not given), COc1ccccc1CN1CCC(CNC(=O)c2cnn(-c3ccccc3Cl)c2C2CCN(C(=O)OC(C)(C)C)CC2)CC1, O=C(Nc1ccc(Br)cc1)c1cc2nc(-c3ccccc3)cc(-c3ccccc3)n2n1, COc1ccc(Cc2nc3ccc(C(=O)NCc4ccc(OC)cc4OC)cc3o2)cc1, CC1CCC(N2CC(=O)N(CCC3=CCCCC3)C(c3ccc(F)cc3)C2=O)CC1 (stereo not given), COc1ccccc1Nc1nc(N)nc(N)c1S(=O)(=O)c1ccccc1, COc1cc(Cl)c(C)cc1NC(=O)CCc1nc2cccnc2n1Cc1cccs1, Cn1c(C(=O)Nc2cccc(C(F)(F)F)c2)cc2c(=O)n3ccccc3nc21, Cc1cccc2c1-c1sc(C(=O)Nc3ccc(F)cc3F)cc1CO2, Cc1ccc(NC(=O)Cc2ccc(NC(=O)N3CCCCc4ccccc43)cc2)cc1, COc1ccc2c(c1)c(=O)c(C(=O)c1ccccc1)cn2CC(=O)Nc1ccc2c(c1)OCCO2, CCOc1cc(-c2nnc(SCC(=O)NC3CCCC3)nc2-c2ccc(OC)c(OCC)c2)ccc1OC, O=C(c1cccs1)N1CCCC(c2nc(-c3ccc(F)cc3)no2)C1 (stereo not given), Cc1cccc(N2CCN(c3c(CN4CCCC4)c(=O)oc4ccccc34)CC2)c1C, Cc1cccc(C)c1-n1ncc(C(=O)NCCCN2CCCCC2)c1C1CCN(C(=O)OC(C)(C)C)CC1, CCOC(=O)CC(=O)CSc1nc(-c2ccccc2)cc(-c2ccc(Cl)cc2)c1C#N, COc1ccc(C2C(=O)N(C3CCCCCC3)CC(=O)N2CCc2ccc(Cl)cc2)cc1OC (stereo not given), O=S(=O)(c1ccc2nc(NCc3ccccc3Cl)ccc2c1)N1CCCCC1, CN(C)S(=O)(=O)c1cccc(NC(=S)NCc2ccc3c(c2)OCO3)c1, CCOC(=O)c1c(S(=O)(=O)NCC(=O)Nc2ccc(Cl)c(C(F)(F)F)c2)c(C)n(C)c1C, CC(C)(C)c1ccc(C(=O)N2CCC(c3nc(-c4ccc(S(=O)(=O)N5CCCC5)cc4)no3)CC2)cc1, CCOCCCNC(=O)c1c(NC(=O)Cc2coc3c(C)c(C)ccc23)sc2c1CCC2, Cc1ccc(NC(=O)CN2c3ccccc3S(=O)(=O)c3ccccc32)cc1F, COc1ccc(CCNC(=O)CCCn2c(=O)c3ccccc3n(Cc3ccc(C)cc3)c2=O)cc1OC, COc1ccc(NC(=O)CCNS(=O)(=O)c2ccc3c(c2)CCCC(=O)N3)cc1Cl, COc1ccc(CC(=O)N2CC(=O)Nc3ccc(Br)cc3C2c2ccc(F)cc2)cc1OC (stereo not given), O=C(CSc1oc(-c2ccco2)nc1S(=O)(=O)c1ccccc1)c1ccc(Cl)cc1, Cc1nc2sc(C(=O)c3ccccc3)c(N)c2c2c1CCCC2, Cc1nn(C(C)C(=O)Nc2ccc(C(C)C)cc2)c(=O)c2c1sc1ccccc12 (stereo not given), Cc1oc(C)c2c(=O)cc(-c3ccc4c(c3)OCO4)cc(OC(=O)c3ccc(Cl)cc3)c12, CC(C)(C)OC(=O)N1CCC(c2c(C(=O)N3CCN(c4cccc(Cl)c4)CC3)cnn2-c2cccc(Cl)c2)CC1, COc1ccccc1NC(=O)c1ccc(C)s1, COc1ccc(CCn2cc3c(c2-c2ccc(Br)cc2)c(=O)n(C)c(=O)n3C)cc1OC, O=C(Nc1c(-c2ccc(F)cc2)nc2ccccn12)c1cccc(F)c1, CCc1ccc(CNCc2c(C(=O)O)n(Cc3ccc(F)cc3Cl)c3cc(OC)ccc23)cc1, CCN1CCN(CCCNC(=O)c2ccc3c(c2)sc2nc(-c4ccc(OC)cc4)cn23)CC1, CCOc1ccc(CNCc2c(C(=O)O)c(C)n(Cc3cccc(OC)c3)c2C)cc1OC, CCCCOc1ccc(CN2C(=O)C(=O)c3cc(Br)cc(C)c32)cc1OC, CCCCNc1ccc(-c2nc(-c3ccncc3)no2)cc1[N+](=O)[O-], CC(=O)N1c2ccc(S(=O)(=O)N3CCCCCC3)cc2CC1C(=O)NCc1ccccc1C (stereo not given), N#Cc1ccccc1Cn1cnc2nc3c(cc2c1=O)CCCC3, COc1ccc(CCNc2ncnc3onc(-c4ccc(Cl)cc4)c23)c(OC)c1, Cc1cccc(C(=O)Nc2ccc(S(=O)(=O)N3CCCCC3c3cccnc3)cc2)c1 (stereo not given), COc1ccc(-c2cn3nc(N4CCCC(C(=O)NCCCOC(C)C)C4)sc3n2)cc1 (stereo not given), Cc1ccc2c(N)c(C(=O)c3ccccc3)sc2n1, COc1ccc(OCc2cn3c(C)cc(C)nc3n2)cc1, COc1cc(CN(C(=O)c2ccccc2Br)c2ccccn2)cc(OC)c1OC, Cc1ccc(Nc2c(-c3ccc(N(C)C)cc3)nc3nc[nH]n23)cc1, COc1ccc(CCN2C(=O)c3oc4cc(C)cc(C)c4c(=O)c3C2c2ccccc2F)cc1OC (stereo not given), COc1cc(OC)cc(C(=O)Nc2ccc3nc(Nc4cccc(C(F)(F)F)c4)cc(C)c3c2)c1, CCCC(=O)Nc1cc(C(=O)NCc2ccc(OC)cc2)ccc1S(=O)(=O)c1ccc(Cl)cc1, CCOC(=O)C1CCCN(S(=O)(=O)c2cc(-c3cc(C)no3)ccc2OC)C1 (stereo not given), CCOC(=O)c1c(C)oc2ccc(N(C(=O)c3ccncc3)S(=O)(=O)c3ccc(CC)cc3)cc12, CC1(C)N=C(SCc2ccccc2Cl)c2ccccc2N1, COc1ccc(C(=O)N2CCC(c3nc4ccccc4o3)CC2)cc1, Cc1ccc(NC(=O)CSc2nc3ccccc3c3nc(CCn4cncc4C)nn23)cc1F, Cc1cc2oc(C(=O)N(Cc3ccc(Cl)cc3)Cc3ccco3)c(C)c2cc1Cl, CCOC(=O)c1c(C)[nH]c(CCC(=O)Nc2ccc(OC)c(OC)c2)c1C, COc1cccc(Cn2c(CNS(=O)(=O)c3ccc(Cl)s3)nc3cccnc32)c1, CN(C)S(=O)(=O)c1cccc(NC(=S)N/N=C/C(=O)c2ccccc2)c1, CC(=O)c1ccc(NC(c2ccc(F)cc2)c2nnc(-c3ccccc3)o2)cc1 (stereo not given), CC(C)(C)c1ccc(OCC(=O)N2CCC(c3nc4ccccc4s3)CC2)cc1, Cc1cc(Nc2cccc(C(F)(F)F)c2)nc2ccc(NC(=O)c3ccc(=O)[nH]c3)cc12
